# Inconclusive results are not listed. A call without a number means that no potency is given here. Calls of active or inactive are those of the source. Calls come from the whole dose curve; as a rule, active = well fitted activation curve with a large enough effect in the repeat runs; inconclusive = weak or mixed curves; inactive = no such curve, though single readings can be large or run the other way.
# Molecular target: Nuclear receptor subfamily 1 group I member 2 (Homo sapiens) (UniProt O75469)
# Assay: Human pregnane X receptor (PXR) small molecule agonists, qHTS assay (AID 1346982); note: nearly all actives have a fitted effect of over 35% in size
# Conditions: PXR-Luc HepG2, CYP3A4 luciferase reporter, 24 h; series mostly up to 92.4 µM
# Procedure, shortened: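 Luciferase signal from ONE-Glo (30 min, room temperature) measured activation of hPXR-driven CYP3A4 reporter expression in PXR-Luc HepG2 cells treated with compounds for 24 hr at 37 C.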
# Potency is the fitted concentration of half-maximal effect.
# Nuclear receptor subfamily 1 group I member 2 (Homo sapiens), sequence (O75469 whole entry, looked up): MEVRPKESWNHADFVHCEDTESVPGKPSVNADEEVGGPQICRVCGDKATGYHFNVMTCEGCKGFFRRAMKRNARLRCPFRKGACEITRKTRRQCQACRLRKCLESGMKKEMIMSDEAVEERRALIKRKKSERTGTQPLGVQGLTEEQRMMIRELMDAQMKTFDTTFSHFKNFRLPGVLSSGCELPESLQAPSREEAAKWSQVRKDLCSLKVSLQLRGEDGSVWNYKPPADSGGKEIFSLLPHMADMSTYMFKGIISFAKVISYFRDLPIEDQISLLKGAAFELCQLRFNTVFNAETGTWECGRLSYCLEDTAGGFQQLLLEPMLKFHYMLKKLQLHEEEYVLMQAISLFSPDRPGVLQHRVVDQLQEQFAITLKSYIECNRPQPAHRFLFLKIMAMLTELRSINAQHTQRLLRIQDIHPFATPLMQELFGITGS
row,SMILES,Potency
1,Oc1cc(O)c2c(c1)O[C@H](c1ccc(O)c(O)c1)[C@H](O)C2,inactive
2,CCCCCC[C@@H](CCC)C(=O)O,inactive
3,C[C@H](O)C(=O)Nc1c(I)c(C(=O)NC(CO)CO)c(I)c(C(=O)NC(CO)CO)c1I,inactive
4,[O-][N+](=Nc1ccccc1)c1ccccc1,21.7 µM (active)
5,NC(N)=NS(=O)(=O)c1ccc(N)cc1,inactive
6,CN(C)C(=O)C(CCN1CCC(O)(c2ccc(Cl)cc2)CC1)(c1ccccc1)c1ccccc1,inactive
7,COc1ccc(N=[N+]([O-])c2ccc(OC)cc2)cc1,0.34 µM (active)
8,CCCC=O,inactive
9,COc1nc(C)nc(N)n1,inactive
10,COc1cc(C)cc(O)c1,inactive
11,COc1ccc(NC(C)=O)cc1,inactive
12,Nc1ccn(C2CO[C@H](CO)O2)c(=O)n1 (stereo partly drawn),inactive
13,O=C(O)CCNC(=O)c1ccc(N=Nc2ccc(O)c(C(=O)O)c2)cc1,inactive
14,COC(=O)c1ccc(C(=O)OC)c(C(=O)OC)c1,inactive
15,NC(=O)CCCCC1CCSS1 (stereo not drawn),inactive
16,CCCC(=O)O[C@]1(C(=O)CCl)[C@@H](C)C[C@H]2[C@@H]3CCC4=CC(=O)C=C[C@]4(C)[C@@]3(F)C(=O)C[C@@]21C,2.11 µM (active)
17,Nc1nc(F)nc2c1ncn2[C@@H]1O[C@H](CO)[C@@H](O)[C@@H]1O,inactive

row,SMILES,Potency
1,O=C(O)Cc1cc(I)c(Oc2cc(I)c(O)c(I)c2)c(I)c1,37.8 µM (active)
2,O=C(O)c1ccccc1-c1ccc(C(F)(F)F)cc1,inactive
3,CCn1c(=O)c2c(nc(/C=C/c3ccc(OC)c(OC)c3)n2C)n(CC)c1=O,26.6 µM (active)
4,CCCCCOC(=O)Nc1nc(=O)n([C@@H]2O[C@H](C)[C@@H](O)[C@H]2O)cc1F,inactive
5,Cc1c(C)n(CCN(C)C)c2ccc(C(=O)OCCN(C)C)cc12,inactive
6,Nc1[nH]c(=O)ncc1F,inactive
7,CC(CCO)CCCC(C)(C)O (stereo not drawn),inactive
8,NCCN1CCNC1=O,inactive
9,CCN1CCCC(OC(=O)C(c2ccccc2)c2ccccc2)C1 (stereo not drawn),inactive
10,CCCC(C)CO (stereo not drawn),inactive
11,CCCCCCCCC=O,inactive
12,CC1=CC(C)C(C=O)C(C)C1 (stereo not drawn),inactive
13,NC(CS)C(=O)O (stereo not drawn),inactive
14,CC(C)N1C(=O)c2ccccc2C1=O,inactive
15,C1=C\CC/C=C\CC/C=C\CC/1,inactive
16,CCCCc1ccc2cccc(S(=O)(=O)O)c2c1,inactive

# — PubChem BioAssay (Tox21)
